Shown are actives, neighbours in structure and some others; about 3.3% of the full set was active somewhere.
ERAP1 inh: blocks human ERAP1 aminopeptidase activity. Q9NZ08. inhibition, % at 10.7 µM. recombinant ERAP1, Leu-AMC fluorescence, 60 min. actives 0.15% (n = 340,000). AID 652197;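 active = mean replicate inhibition of at least 30%, or all replicates individually reaching that 30% level; inactive = mean below 30% and not every replicate reaching it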;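 note: 0% = neutral control wells and 100% = L-leucinethiol positive control wells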
FGF22 binding: shifts melting point of recombinant human FGF22 | AID 651658 | actives 1.5% (n = 340,000) | Q9HCT0 | activity (Tm shift, normalised), % at 9.99 µM | recombinant FGF22 thermal shift, SYPRO orange fluorescence; percent of sucrose octasulfate shift, DMSO zero;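 active = mean Tm shift, scaled 0 neutral to 100 positive control, at about 1.3% or above, every replicate too, limit read from the data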
Target sequence (Q9HCT0 whole entry, looked up): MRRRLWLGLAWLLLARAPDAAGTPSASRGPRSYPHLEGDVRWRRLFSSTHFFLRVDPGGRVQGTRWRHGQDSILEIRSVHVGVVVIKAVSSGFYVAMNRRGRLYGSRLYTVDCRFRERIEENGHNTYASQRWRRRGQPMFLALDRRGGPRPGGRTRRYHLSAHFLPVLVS
GSIS activator: primary screen for activators of insulin secretion dependent on glucose, INS-1E cells, GLuc reporter luminescence | actives 0.61% (n = 370,000) | AID 743287 | activation, % at 16.6 µM | INS-1E GLuc reporter insulin secretion, 2-3 h;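 active = lowest replicate activation of at least 40%, so every replicate reaches that level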;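 note: 0% = median of neutral control wells and 100% = median of IBMX positive control wells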
SIRT5 block: inhibitors of human sirtuin-5 desuccinylase. Q9NXA8. Purified SirT5, succinyl-peptide AMC, trypsin-coupled fluorescence. inhibition, % at 15 µM. actives 1.1% (n = 330,000); in the data active = inhibition above about 15%
Target sequence (Q9NXA8 whole entry, looked up): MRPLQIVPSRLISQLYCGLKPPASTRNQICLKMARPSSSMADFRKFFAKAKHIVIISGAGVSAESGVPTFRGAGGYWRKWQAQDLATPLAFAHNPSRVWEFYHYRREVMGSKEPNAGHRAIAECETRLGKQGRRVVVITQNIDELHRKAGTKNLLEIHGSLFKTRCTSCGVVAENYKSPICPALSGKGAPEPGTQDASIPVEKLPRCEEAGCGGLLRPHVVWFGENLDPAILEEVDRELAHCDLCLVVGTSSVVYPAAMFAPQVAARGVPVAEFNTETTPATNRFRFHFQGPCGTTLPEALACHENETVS
CASP6 VEID inh: caspase-6 (human) enzyme inhibition | inhibition, % at 12.5 µM | purified caspase-6, Z-VEID-R110 cleavage fluorescence | actives 0.53% (n = 350,000) | P55212;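 active = mean inhibition across replicates at least about 35%, with every replicate also reaching that limit, limit read from the data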;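 note: 0% = median of neutral control wells and 100% = no fluorescence left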
Active calls of the source: *; · = not tested or not shown.

SMILES | ERAP1 inh | FGF22 binding | GSIS activator | SIRT5 block | CASP6 VEID inh
CCOc1ccc(S(=O)(=O)Nc2cc(SCC(=O)O)c(O)c3ccccc23)cc1 | -2 | 0 | -7 | 1 | 88*
COCc1ccc(C(=O)NC2CCSc3ccccc32)cc1 (centres undefined) | -2 | 0 | 76* | 0 | 6
CC(=O)Nc1cccc(-c2cn3ccccc3n2)c1 | -1 | 0 | -1 | -7 | 0
CC(C)CC#Cc1ccc2c(c1)O[C@H](CN(C)S(=O)(=O)c1cccc(F)c1)[C@H](C)CN([C@H](C)CO)S2(=O)=O | -2 | 0 | 14 | 21* | 2
O=C(C[C@H]1CC[C@H]2[C@@H](COC[C@H](O)CN2Cc2nccs2)O1)NCc1ccc(Cl)cc1 | 2 | 0 | 9 | -1 | -3
CCCNC(=O)C[C@H]1C[C@H]2c3cc(NC(=O)Nc4ccccc4F)ccc3O[C@H]2[C@@H](CO)O1 | 2 | 0 | -1 | · | 0
O=C1N/C(=C/c2cccn2-c2ccc(F)cc2)C(=O)N1Cc1ccccc1 | · | · | -13 | · | ·
O=C(Cn1cncn1)NCCCc1ccccc1 | 0 | 0 | 7 | · | 75*
C[C@H]1CN([C@@H](C)CO)C(=O)Cc2cc(NC(=O)Nc3cccc4ccccc34)ccc2O[C@H]1CN(C)Cc1ccc(C(F)(F)F)cc1 | 1 | 0 | -1 | -2 | 5
O=C(Nc1ccc(F)cc1)N1CCN(c2ncccn2)CC1 | -2 | 43* | -2 | 1 | 0
O=C(CSc1ncn[nH]1)NN(c1ccccc1)c1ccccc1 | -2 | 44* | 0 | -1 | -3
Cc1nc(-c2ccccc2)sc1C(=O)NS(=O)(=O)c1ccc(CN2CCN(c3ccccc3)CC2)cc1 | · | 1 | -17 | 22* | 14
Cc1ccccc1S(=O)(=O)N1[C@@H]2CNC[C@H]1C2c1ccc(/C=C/c2ccccc2)cc1 (some centres undefined) | -2 | · | 11 | 4 | 1
CC(C)CC#Cc1ccc2c(c1)O[C@H](CN(C)C(=O)NC1CCCC1)[C@H](C)CN([C@H](C)CO)S2(=O)=O | 1 | 0 | -2 | 13* | 3
O=C(COC(=O)c1nc(Cl)ccc1Cl)c1ccc(Cl)s1 | 2 | 44* | 0 | 1 | 3
O=C(O)c1cccc(Cn2c(Cl)c(/C=N/NC(=O)c3cccc(O)c3)sc2=O)c1 | 4 | 0 | -18 | 0 | 2
Cc1ccc(S(=O)(=O)N(C)C[C@H]2OCCCC[C@@H](C)Oc3ccc(NS(=O)(=O)c4ccc(Cl)cc4)cc3C(=O)N([C@H](C)CO)C[C@@H]2C)cc1 | -1 | 0 | -3 | 17* | 5
CN1C(=O)c2cc(NS(=O)(=O)c3ccc(F)cc3)ccc2OC[C@H]2O[C@@H](CC(=O)O)CC[C@@H]21 | -1 | 0 | 5 | 1 | -2
COc1ccc(CN(C)C[C@@H]2Oc3ccc(NS(=O)(=O)c4ccccc4)cc3CC(=O)N([C@H](C)CO)C[C@H]2C)cc1 | -6 | 0 | 11 | 5 | ·
CCN(C[C@H]1N[C@H](CO)[C@@H]1c1ccc(-c2cccc(C#N)c2)cc1)C(C)=O | 1 | 0 | 11 | 10 | -2
CC(C)CC#Cc1ccc2c(c1)O[C@@H](CN(C)C(=O)NC(C)C)[C@@H](C)CN([C@H](C)CO)S2(=O)=O | 0 | 0 | -32 | 3 | -1
O=C(/C=C/c1c(Cl)nc2ccccn12)Nc1ccc(F)cc1 | -2 | 44* | 1 | 4 | -2
CCCc1cc(=O)oc2cc(C)cc(OCC(=O)Nc3ccc(S(N)(=O)=O)cc3)c12 | 0 | 0 | 139* | -3 | -7
O=c1[nH]nc(-c2ccc(F)cc2)cc1Cc1cccs1 | 1 | 0 | 46* | 0 | 1
COc1ccc(S(=O)(=O)Nc2ccc3c(c2)C(=O)N([C@H](C)CO)C[C@@H](C)[C@H](CN(C)C(=O)Nc2ccc(F)cc2)OCCCC[C@@H](C)O3)cc1 | -2 | 0 | -1 | 15* | 3
SMILES | ERAP1 inh | FGF22 binding | GSIS activator | SIRT5 block | CASP6 VEID inh
CN1CCCC2(CCCN(Cc3nc(Cc4cccc(C(F)(F)F)c4)no3)C2)C1 (centres undefined) | 5 | 42 | -13 | -1 | -2
OC1(C#CCCN2CCCCC2)c2ccccc2-c2ccccc21 | -1 | 44* | 18 | -7 | 1
O=C(Cn1cnc2c(nnn2-c2ccccc2)c1=O)NCC1CCCO1 (centres undefined) | 4 | 0 | 9 | 4 | 0
COc1ccc(NC(=O)Nc2ccc3c(c2)C(=O)N([C@@H](C)CO)C[C@H](C)[C@@H](CN(C)S(=O)(=O)c2ccc(C)cc2)O3)cc1 | -1 | 0 | -4 | 2 | 1
CCOc1ccc(S(=O)(=O)N2CCN(C(=S)NC3CC3)CC2)cc1 | -1 | 0 | 18 | -1 | 0
Cc1noc(C)c1S(=O)(=O)N(C)C[C@@H]1OCCCC[C@H](C)Oc2ccc(NS(=O)(=O)c3ccc(Cl)cc3)cc2C(=O)N([C@H](C)CO)C[C@@H]1C | 0 | 0 | -11 | 0 | -1
CCCCCC(=O)Nc1cccc(C2=NOC3(C2)C[C@H](C(N)=O)N(C(=O)c2ccccc2)C3)c1 (some centres undefined) | · | · | 6 | · | ·
COC(=O)c1ccccc1-c1ccc(/C=N/NC(N)=O)o1 | · | 2.9* | · | 2 | -5
CCOC(=O)/C(C#N)=C/N1CCOCC1 | -3 | 0 | 11 | -5 | -1
C[C@H]1CN([C@@H](C)CO)S(=O)(=O)c2ccc(C#Cc3ccccc3)cc2O[C@@H]1CN(C)C(=O)CN(C)C | 0 | 0 | 48* | 8 | -2
C[C@@H]1CN([C@H](C)CO)C(=O)Cc2cc(NC(=O)CCCN(C)C)ccc2O[C@@H]1CN(C)Cc1ccc(-c2ccccc2)cc1 | 0 | 0 | 24 | 99* | 3
O=C(Nc1cc(F)ccc1F)N1CC(=O)N2[C@H](CO)[C@H](c3ccc(C#CC4CCCCC4)cc3)[C@H]2C1 | -2 | 0 | -17 | 8 | -3
COC(=O)/C=C/c1sc2nc(C)cc(C)c2c1N=CN(C)C | -5 | 0 | 24 | 32* | ·
C[C@@H](NC(=O)C[C@H]1C=C[C@H](NC(=O)C2CCC2)[C@@H](CO)O1)c1ccccc1 | 5 | 0 | 12 | 2 | -4
CC(C)OC(=O)CC(=O)CSc1nc2c(c(-c3cccs3)c1C#N)CCC2 | 4 | 44* | 0 | 6 | 4
CCOC(=O)c1oc2ccccc2c1COC(=O)CNC(=O)c1ccco1 | -3 | · | 6 | 3 | 5
C=CCNC(=S)NC(CC(=O)OC)c1ccc2c(c1)OCO2 (centres undefined) | 2 | 43* | -16 | -4 | -4
CC1CCCCN1C(=O)COC(=O)CSc1ccc(C(N)=O)cc1[N+](=O)[O-] (centres undefined) | -1 | 0 | 45* | -1 | 1
Cc1cc(C)n(C(=O)CCCn2cc([N+](=O)[O-])cn2)n1 | 4 | 43* | 4 | 0 | -3
CO[C@H]1CN(C)C(=O)c2ccc(NS(C)(=O)=O)cc2OC[C@@H](C)N(C(=O)C2CCCC2)C[C@H]1C | 1 | 0 | -5 | 1 | -1
N#CNC(=Nc1ccc(F)cc1)SCc1ccccc1 | -1 | 44* | 2 | 0 | 2
CN(C(=O)COC(=O)/C=C/c1cn(-c2ccccc2)nc1-c1ccc2c(c1)OCCO2)C1CCS(=O)(=O)C1 (centres undefined) | 4 | 43* | 14 | -10 | -1

Compound activity (PubChem)
